For 93 compounds, inhibition results are on record in PubChem BioAssay AID492953 (The Scripps Research Institute Molecular Screening Center, 2010).

Among all 340,000 compounds or so, about 4,200 (1.2%) were called active. The sample holds actives, similar compounds and a random draw of the others, so the mix is not that of the screen.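 The calls were made as follows: active = inhibition above the mean of all tested compounds plus 3 SD (cut at about 24% in these data); inactive = the rest.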

Sequence of Platelet-activating factor acetylhydrolase IB subunit alpha2 (Homo sapiens) (P68402 whole entry, looked up): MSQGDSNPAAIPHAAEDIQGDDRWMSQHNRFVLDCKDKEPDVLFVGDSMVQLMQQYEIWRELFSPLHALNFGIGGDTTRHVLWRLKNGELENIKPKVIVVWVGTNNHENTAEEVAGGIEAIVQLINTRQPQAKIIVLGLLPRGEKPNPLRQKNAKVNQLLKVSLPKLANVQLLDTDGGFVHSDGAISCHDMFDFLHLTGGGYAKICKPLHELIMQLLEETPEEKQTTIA

The test has as its target Platelet-activating factor acetylhydrolase IB subunit alpha2 (Homo sapiens) (UniProt P68402). Nature of the test: inhibition of PAF acetylhydrolase 1b subunit 2 – biochemical, fluorescence polarization, human, primary screen (AID 492953).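 Also: 0% = enzyme with DMSO and 100% = wells lacking PAFAH1B2.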 The following applies: recombinant PAFAH1B2, FP-rhodamine activity probe, at 3.39 µM, stronger effect = higher value. In general terms: Polarisation of emitted light reports the rotation of a fluorescent probe.
Usually inhibition stands for the relative decrease from the control value, in per cent. In the case of `O=C(NNC(=O)c1ccc2ccccc2c1)c1ccc(Cl)cc1`, the inhibition is 3.28% (inactive).

For the compound `COc1cc(C(=O)NCC(=O)NCCSc2ccc(Br)cc2)cc(OC)c1OC`, the inhibition was 18.7% (inactive).

Take `COc1ccc(/C(C)=N/N2CCOCC2)c(O)c1`: the inhibition was 3.71% (inactive).

Take `COc1cccc(CC(=O)OCC(=O)NCc2ccc3c(c2)OCO3)c1`: the inhibition is 8.95% (inactive).

Consider `ONC(=Nc1ccc(Cl)cc1)c1ccccc1Cl`, for which the inhibition is 15% (inactive).

In the case of `Cc1ccc(O)c(CNc2nc3ccccc3[nH]2)c1`, the inhibition is 0.09% (inactive).

As for `Cc1ccc2c(O)c(Cc3ccccc3)c(=O)[nH]c2n1`, the inhibition is 0.81% (inactive).

Turning to `O=C(COc1ccccc1Cl)Nc1ccccc1C(=O)NC1CC1`, the inhibition is 0.96% (inactive).

In the case of `CCOC(=O)c1cccc(NC(=O)CCn2nnc3ccccc32)c1`, the inhibition was 1.37% (inactive).

As for `COc1cc(C(=O)N2C(=O)c3cccc(N)c3C2=O)cc(OC)c1OC`, the inhibition was 1.13% (inactive).

As to `CC(C)COc1ccc(C(=O)OCC(=O)NCCC2=CCCCC2)cc1`, the inhibition was 2.59% (inactive).

Regarding `CC1CCC(NC(=O)CNC(=O)c2ccc3ccccc3c2)CC1` (stereo not drawn), the inhibition is 7.58% (inactive).

As for `CCOc1ccc(CC(=O)NCCS(=O)(=O)N2CCN(c3ccccc3)CC2)cc1`, the inhibition is 1.28% (inactive).

Turning to `CC(C)Cn1cnc2c(SCc3ccc(Cl)cc3)nc(N)nc21`, the inhibition is 7.46% (inactive).

`Cc1ccc(NS(=O)(=O)c2ccc3c(c2)n(C)c(=O)c(=O)n3C)c(C)c1`: the inhibition was 0.65% (inactive).

For the compound `Cc1ccc(N(C(=O)c2ccc(CN3CCOCC3)o2)C(C(=O)NCCC(C)C)c2cccs2)c(C)c1` (stereo not drawn), the inhibition was 2.55% (inactive).

As for `C=C(C)c1cccc(C(C)(C)NC(=O)NC2CCCC2)c1`, the inhibition is 4.81% (inactive).

In the case of `Cc1cccc(NC(=O)Cc2ccc(Br)cc2)n1`, the inhibition was 8.34% (inactive).

As for `COC(=O)[C@@H]1C[C@H]2CC[C@H](O)C[C@H]2N1Cc1ccc(N2CCN(C)CC2)cc1`, the inhibition was -3.13% (inactive).

On to `C=CCn1c(C23CC4CC(CC(C4)C2)C3)n[nH]c1=S`, for which the inhibition is 29.8% (active).

Regarding `O=C(NCCc1c[nH]c2ccccc12)c1cc2ccccc2oc1=O`, the inhibition was 6.1% (inactive).

On to `COCCNC(=O)NC(=O)COC(=O)C1(c2ccc(Cl)cc2)CC1`, for which the inhibition was 26.9% (active).

Consider `CC(NC(=O)C1CCCN(S(=O)(=O)c2ccc(-n3cnnn3)cc2)C1)c1ccc(F)cc1` (stereo not drawn), for which the inhibition was 26.6% (active).

For the compound `CCOC(=O)/C(C#N)=C/c1cn(CCC(=O)O)nc1-c1ccc(Br)cc1`, the inhibition was 2.11% (inactive).

For `COc1ccc(C(=O)CSc2nnc(NC(=O)C3CC(=O)N(c4cccc(OC)c4)C3)s2)cc1` (stereo not drawn), the inhibition was -6.09% (inactive).

For `COCC1CCCN(Cc2nc(-c3ccc4c(c3)OCO4)no2)C1` (stereo not drawn), the inhibition was 3.45% (inactive).

Turning to `O=C(O)c1ccc(NN=CC2=C(N3CCOCC3)/C(=C/c3ccccc3)CC2)cc1`, the inhibition was -2.37% (inactive).

Consider `O=C(CNCc1ccc(F)cc1)Nc1ccccc1-c1ccccc1`, for which the inhibition was 24.4% (active).

As to `Cc1ccc(NC(=S)NCc2ccccc2Cl)c(C)c1`, the inhibition is -2.26% (inactive).

As to `O=C(O)c1cc(S(=O)(=O)N(Cc2ccccc2)c2ccccc2)ccc1Cl`, the inhibition is 18.7% (inactive).

In the case of `CC(NC(=S)Nc1ccc(S(N)(=O)=O)cc1)c1ccc2c(c1)OCO2` (stereo not drawn), the inhibition is 27.8% (active).

As for `CN(C(=O)c1ccc(NC(=O)Cc2cccc(NC(=O)C3CCN(C(=O)c4ccccc4)CC3)c2)cc1)C1CC1`, the inhibition is 4.32% (inactive).

Consider `CC[n+]1c(C)n(-c2ccccc2)c2ccc(NC(C)=O)cc21`, for which the inhibition is 1.05% (inactive).

Take `Cc1c(C)c2c(OCC(=O)N[C@@H](C(=O)O)c3ccccc3)cc3c(c2oc1=O)CCC(C)(C)O3`: the inhibition was 38% (active).

As to `O=C(Cn1cnc2ccccc21)Nc1ccccc1-c1ccccc1`, the inhibition is 5.45% (inactive).

`O=C(O)CCSc1nnc(-c2ccccc2)n1-c1ccccc1`: the inhibition was 24.4% (active).

For `O=C(Nc1ccc2ccccc2c1[N+](=O)[O-])c1ccccc1`, the inhibition was 5.08% (inactive).

Take `CCOC(=O)c1c(C)nc2c(c1C)c(=O)oc1ccccc12`: the inhibition was 4.46% (inactive).

Regarding `Cc1ccc(S(=O)(=O)N2CCC(N3CCCCCC3)CC2)cc1`, the inhibition is 5.12% (inactive).

As to `Cc1cc(Br)ccc1SCC(=O)OCC(=O)NCc1ccc2c(c1)OCO2`, the inhibition is 25.2% (active).

Regarding `CC(OC(=O)/C=C/c1ccccc1)C(=O)NC1CCCCC1C` (stereo not drawn), the inhibition is 1.18% (inactive).

In the case of `O=C(c1cccc(F)c1)N1CCC(O)(c2cccnc2)CC1`, the inhibition was 1.64% (inactive).

`O=C(C1CC1)N1CCN=C1SCc1ccc(Cl)cc1`: the inhibition was 10.5% (inactive).

In the case of `O=C1CCN(C(=S)NCCc2ccccc2)CC1`, the inhibition was 1.71% (inactive).

Consider `COc1cccc(N2CCN(CC(=O)Nc3ccnn3C3CCCC3)CC2)c1`, for which the inhibition is 1.78% (inactive).

Take `Cc1ccc(S(=O)(=O)CCC(=O)OCC(=O)NCCc2ccc(S(N)(=O)=O)cc2)cc1`: the inhibition was -1.78% (inactive).

On to `O=S1(=O)CCOC[C@H](Cc2ccccc2)N1Cc1ccccc1Br`, for which the inhibition was 4.8% (inactive).

Turning to `Cn1c(Cn2nnc3ccccc32)nnc1SCC(=O)c1ccccc1F`, the inhibition is 4.6% (inactive).

For `CCc1ccc(S(=O)(=O)Nc2cc3c(cc2N2CCCCC2)n(C)c(=O)c(=O)n3C)cc1`, the inhibition was 28.5% (active).

On to `O=C(Nc1ccc(F)cc1)C1CCCN(S(=O)(=O)c2ccc(-n3cnnn3)cc2)C1` (stereo not drawn), for which the inhibition was 0.34% (inactive).

With `O=C(COc1ccc(Cl)cc1)NCCS(=O)(=O)N1CCN(c2ccc(F)cc2)CC1`, the inhibition is 28.6% (active).

Consider `Cc1cc(=O)cc(C)n1-c1ccc(Cl)c(Cl)c1`, for which the inhibition is 4.86% (inactive).

On to `O=C(Cc1c(O)c2ccccc2[nH]c1=O)NCc1ccccc1`, for which the inhibition was 2.81% (inactive).

Take `CN(O)C(=S)c1ccccc1`: the inhibition is -1.16% (inactive).

On to `CCCCNC(=O)N(O)C1N(/N=C/c2ccc(N(C)C)cc2)C(=S)SC1(C)C` (stereo not drawn), for which the inhibition was 27.3% (active).

`O=C(NCCc1ccccc1)c1c[nH]c2ccc(F)cc2c1=O`: the inhibition is 3.36% (inactive).

On to `CCOC(=O)c1c(C)[nH]c2c1-c1ccccc1C(=O)C2=O`, for which the inhibition was 46.4% (active).

As to `COc1ccc(C2(CNC(=O)C(c3ccccc3)c3ccccc3)CCOCC2)cc1OC`, the inhibition is -0.88% (inactive).

Turning to `CNC(=O)/C(=C\C=C\c1ccccc1)NC(=O)c1ccc([N+](=O)[O-])cc1`, the inhibition is -3.09% (inactive).

Consider `CC(=O)N(C1=C(Cl)C(=O)c2ccccc2C1=O)c1ccc(C(=O)O)cc1`, for which the inhibition was 15.6% (inactive).

Turning to `CN(CCc1ccccn1)S(=O)(=O)c1ccc2c3c(cccc13)C(=O)N2`, the inhibition is -2.83% (inactive).

Regarding `O=C(CNC(=O)Cc1ccccc1)N=Nc1c(O)[nH]c2ccc(Br)cc12`, the inhibition was -1.85% (inactive).

`Fc1ccc(/C=N/Nc2nc(-c3cccnc3)nc3ccccc23)cc1`: the inhibition is 25.3% (active).

`CSCCC(NC(=O)COc1ccccc1)C(=O)N1CCN(c2cccc(C(F)(F)F)c2)CC1` (stereo not drawn): the inhibition was 7.1% (inactive).

As to `O=[N+]([O-])c1ccc(NS(=O)(=O)c2ccccc2)c(Cl)c1`, the inhibition was 1.95% (inactive).

Consider `CCCc1cc(=O)n2[nH]c(SCc3ccccc3)nc2n1`, for which the inhibition is 13.6% (inactive).

`CCc1ccc(NC(=O)NC(C)c2ccc3c(c2)OCO3)cc1` (stereo not drawn): the inhibition is 4.07% (inactive).

In the case of `O=C(CCNC(=O)C1CCN(S(=O)(=O)c2ccccc2)CC1)NC1CC1`, the inhibition was 1.71% (inactive).

As for `Cc1cc(F)ccc1S(=O)(=O)Nc1ncnc2scc(-c3ccc(F)cc3)c12`, the inhibition was 36.1% (active).

Take `CCCC1NC(=S)NC(C)=C1C(C)=O` (stereo not drawn): the inhibition was -9.47% (inactive).

Turning to `COc1ccc(CCNC(=S)N2CCN(S(=O)(=O)c3ccc(Cl)cc3)CC2)cc1`, the inhibition was 11.4% (inactive).

On to `O=C(CCC(=O)N1CCN(S(=O)(=O)c2ccc(Cl)cc2)CC1)NCc1cccc(C(F)(F)F)c1`, for which the inhibition was 26.5% (active).

Take `N/C(=N\OC(=O)CCc1ccccc1)c1ccc(Cl)cc1`: the inhibition is 63.8% (active).

For the compound `CC12c3ccccc3C(c3ccccc31)C1C(=O)N(Cc3cccnc3)C(=O)C12` (stereo not drawn), the inhibition was 1.4% (inactive).

`CCOc1ccccc1N(CC(=O)NC1CCCCC1)C(=O)CCCC(=O)Nc1ccccn1`: the inhibition is 2.23% (inactive).

Regarding `CCC(C)N1C(=S)SC(C)(C)C1N(O)C(=O)NC1CCCCC1` (stereo not drawn), the inhibition was 5.19% (inactive).

In the case of `CC1CN(Cc2ccccc2)C(=S)NC1=O` (stereo not drawn), the inhibition was 29.8% (active).

`COCc1[nH]nc2c1C(C1C=CCCC1)C(C#N)=C(N)O2` (stereo not drawn): the inhibition was 4.96% (inactive).

For `O=C(Cc1cccs1)N(CC1CCCO1)C1(C(=O)NC2CCCCC2)CCCCC1` (stereo not drawn), the inhibition is 2.99% (inactive).

Regarding `O=C(NC1=CC(=O)c2ccccc2C1=O)c1ccccc1`, the inhibition is 17% (inactive).

As to `NC(=O)COc1ccc(/C=N/NC(=O)C2CCCN2S(=O)(=O)c2ccc(Cl)cc2)cc1` (stereo not drawn), the inhibition was 2.71% (inactive).

Regarding `CCc1nnc(NC(=O)c2cccc(S(=O)(=O)N(C)c3ccc(OC)cc3)c2)s1`, the inhibition is 10.2% (inactive).

In the case of `O=C1COc2ccc(S(=O)(=O)Nc3ccc(OC(F)(F)F)cc3)cc2N1`, the inhibition was 41.6% (active).

Take `CSc1ncnc2c1ncn2CC(=O)C1CCC2C3CCC4=CC(=O)CCC4(C)C3CCC12C` (stereo not drawn): the inhibition is 3.57% (inactive).

Take `NC(=O)NCCCC(=O)O`: the inhibition is 4.24% (inactive).

Regarding `CN1C(c2ccc(F)cc2)=CS/C1=C(/C#N)c1nnc2n1-c1ccccc1SC2`, the inhibition is 2.85% (inactive).

Take `COc1ccc(/C(N)=N/OC(=O)CCCc2ccccc2)cc1`: the inhibition was 6.71% (inactive).

On to `CCC(C(=O)OCC(=O)Nc1ccccc1-c1ccccc1)c1ccccc1` (stereo not drawn), for which the inhibition was 7.25% (inactive).

Consider `COC(=O)[C@@]1(C)[C@H]2C(=O)N(Cc3ccccc3)C(=O)[C@H]2[C@H]2CN=C(SCC3CC3)N21`, for which the inhibition was 2.74% (inactive).

In the case of `COC(=O)c1c(-c2ccc(C)cc2)csc1N`, the inhibition was 2.65% (inactive).

On to `O=C(O)c1cc(S(=O)(=O)N(Cc2ccccc2)c2cccc(C(F)(F)F)c2)ccc1Cl`, for which the inhibition is 28.5% (active).

On to `CCn1c(SCC(=O)Nc2cccc(F)c2)nnc1-c1cc2cc(Br)ccc2o1`, for which the inhibition is -4.23% (inactive).

In the case of `O=C(NCCN1CCN(C(=O)c2cccc([N+](=O)[O-])c2)CC1)C(=O)NCc1ccc(Cl)cc1`, the inhibition is 10.4% (inactive).
